# Shown are actives, neighbours in structure and some others; about 8.1% of the full set was active somewhere.
# SW480 rerep = inducers of DNA re-replication in SW480 colon cancer cells. 1.8% of 340,000 active. Potency, µM (doses to about 46.1 µM), without a hit: at the top dose re-replication activation, hits mostly activators. AID 624297. SW480 DNA re-replication, Hoechst DNA content imaging, 48 h; further: % of control where 0% means no effect; nearly all actives have a fitted effect of over 55% in size
#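 Image-based DNA-content assay: after two days of treatment, nuclei were labelled with the DNA dye Hoechst and imaged, and hits were compounds raising the count of nuclei showing high fluorescence intensity.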
# MCF10A rereplic = inducers of DNA re-replication in MCF 10A breast cells | MCF 10A DNA re-replication, Hoechst nuclear intensity, 48 h | Potency, µM (series often up to 46.1 µM), without a hit: top-dose activity, positive = re-replication, actives largely listed as activators | 2.9% of 350,000 active | AID 624296; further: % of control where 0% means no effect; nearly all actives have a fitted effect of over 50% in size
# KB-3-1 cytotox = KB-3-1 parental cell cytotoxicity; 1.4% of 400,000 active; KB-3-1 viability, CellTiter-Glo ATP luminescence, 72 h; Potency, µM (top dose mostly 46.1 µM), usual class: cytotoxic; further: on the % scale 0 is the no-effect control and ±100 the full control effect; nearly all actives have a fitted effect of over 60% in size
#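 Here the drug-naive KB-3-1 line serves as comparator for MDR sub-line selectivity; cells received compound titrations, 72 h at 37 °C, then CellTiter-Glo readout.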
# ELG1 repair inh = inhibitors of ELG1-dependent DNA repair in HEK293T cells; HEK293T ELG1-luciferase reporter, luminescence, 16 h; DNA damage induced by 5-fluorouridine; Potency, µM (doses to about 46.1 µM), for the others: top-dose activity change, negative = inhibition, most hits filed as inhibitors; 2.3% of 330,000 active; further: on the % scale 0 is the no-effect control and ±100 the full control effect; nearly all actives have a fitted effect of over 55% in size
#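 Step one: seed 2,000 cells per well. Step two: pin-transfer compound or DMSO alongside 5-fluorouridine. Step three: incubate 16 hr, 37 °C, 5% CO2. Step four: add ONE-Glo, wait 30 min, read luminescence.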
# KB-V1 MDR tox = kills drug-selected multidrug resistant KB-V1 cells. Potency, µM (top dose mostly 46.1 µM), most hits filed as cytotoxic. KB-V1 MDR cells viability, CellTiter-Glo, 72 h. AID 1347076. 3.4% of 400,000 active; further: on the % scale 0 is the no-effect control and ±100 the full control effect; nearly all actives have a fitted effect of over 60% in size
#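 KB-V1, DMEM (no phenol red) + 10% FBS; cpd pin-transferred, titration series; 72 h, 37 degrees C; CellTiter-Glo, luminescence. Data normalized, curve-fit.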
# ELG1 FLuc counter = luciferase inhibition in cell-free luciferin readout for ELG1 hits | shares compounds with ELG1 repair inh | Potency, µM (highest dose often 46.1 µM), without a hit: at the highest dose activity change, negative = inhibition, hits mostly inhibitors | 3% of 350 active | AID 624247 | cell-free firefly luciferase luminescence counter-screen, ViewLux; further: on the % scale 0 is the no-effect control and ±100 the full control effect
# ELG1 Luc conf = human ELG1 repair inhibition, luciferase-tagged ELG1 confirmation; shares compounds with ELG1 repair inh; HEK293T ELG1-luciferase levels, luminescence; cells co-treated with 5-fluorouridine; Potency, µM (doses to about 46.1 µM), inactives show at the highest dose activity change, negative = inhibition, usual class: inhibitors; 68% of 670 active; further: on the % scale 0 is the no-effect control and ±100 the full control effect; nearly all actives have a fitted effect of over 55% in size
# ELG1-Luc MMS = confirmation of human ELG1 repair inhibitors, MMS stimulated; shares compounds with ELG1 repair inh; HEK293T luciferase-tagged ELG1 level, MMS stimulated; Potency, µM (highest dose often 46.1 µM), inactives show at the top dose activity change, negative = inhibition, most hits filed as inhibitors; 53% of 670 active; further: on the % scale 0 is the no-effect control and ±100 the full control effect; nearly all actives have a fitted effect of over 60% in size
# ELG1 5FU viab = confirmation of ELG1 repair inhibitors: viability with 5FU | shares compounds with ELG1 repair inh | cell viability with 5-FU, ELG1-dependent repair | Potency, µM (top dose mostly 46.1 µM), for the others: top-dose activity change, negative = viability loss, hits mostly cytotoxic | 670 tested, under 10 active;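 further: ELG1-luc HEK293T cells cotreated with 5-fluorouridine at 10 µM final; viability measured 16 h after compound addition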
# ELG1 MMS cell = confirmation of ELG1 repair inhibitors: viability with MMS. Cell viability with MMS, ELG1-dependent DNA repair. 33% of 670 active. Potency, µM (titrated, usually from 46.1 µM), for inactives: at the highest dose activity change, negative = viability loss, hits mostly cytotoxic. shares compounds with ELG1 repair inh. AID 624251;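 further: ELG1-luc HEK293T cells co-treated with 10 µM MMS; viability read 16 h after compound addition; on the % scale 0 is the no-effect control and ±100 the full control effect; nearly all actives have a fitted effect of over 60% in size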
# ELG1 unstim viab = affects unstimulated cell viability, ELG1 hit counter-screen | AID 624252 | shares compounds with ELG1 repair inh | Potency, µM (series often up to 45.9 µM), without a hit: top-dose activity change, negative = loss of viability, actives largely listed as cytotoxic | 8% of 900 active | cell viability counter-screen, unstimulated, luminescence;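 further: compound exposure lasted 16 hours before reading; on the % scale 0 is the no-effect control and ±100 the full control effect; nearly all actives have a fitted effect of over 55% in size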
# FLuc biochem = inhibits purified firefly luciferase, counter-screen for ELG1 hits. shares compounds with ELG1 repair inh. purified firefly luciferase, luminescence counter-screen. Potency, µM (series often up to 57.5 µM), without a hit: top-dose activity, negative = inhibition, actives largely listed as inhibitors. 10% of 350 active; further: on the % scale 0 is the no-effect control and ±100 the full control effect
# * = called active by the depositor; i = inactive; ? = inconclusive; . = not tested or not shown. The call rests on the fitted dose curve; in most records, active means well fitted curve in the direction sought with a large enough effect; inconclusive means small, poorly fitted or top-dose-only effect, or another doubt; inactive means no such curve, though single readings can be large; an effect the other way counts as inactive or inconclusive. Potency means the concentration at half of the fitted maximal effect.
SMILES,SW480 rerep,MCF10A rereplic,KB-3-1 cytotox,ELG1 repair inh,KB-V1 MDR tox,ELG1 Luc conf,ELG1-Luc MMS,ELG1 5FU viab,ELG1 MMS cell,ELG1 unstim viab,others
O=C(N[C@@H]1C/C=C\C[C@H](CC(=O)N(CCO)Cc2ccccc2)C(=O)NC[C@@H](c2ccccc2)OC1=O)OCC1c2ccccc2-c2ccccc21,?,?,i,?,i,.,.,.,.,.,
CCc1c(C)nc2cc(-c3cc(OC)cc(OC)c3)nn2c1N1CCN(CCN2CCOCC2)CC1,4%,-7%,i,2.6µM*,i,4.4µM*,?,?,9%,-6%,
CCCC(=O)Oc1ccc2[nH]c(C(=O)c3cc4ccccc4[nH]3)cc2c1,.,.,i,.,i,.,.,.,.,3%,
CC(C)C(=O)N1CCN(c2ccccc2NC(=S)NC(=O)Cc2ccccc2)CC1,-1%,13%,i,.,?,.,.,.,.,.,
COc1cccc(OCCOCC(O)CN2CCN(Cc3ccc(Cl)cc3)CC2)c1 (configuration not stated),-3%,?,i,-26%,i,.,.,.,.,.,
C(=C\c1c[nH]c2ccccc12)/c1ccc2ccccc2n1,.,.,i,.,i,.,.,.,.,?,ELG1 FLuc counter=-39%;FLuc biochem=0.12µM*
O=C(CSc1nnc(-c2ccc(O)cc2)o1)Nc1ccccc1,-28%,-4%,?,?,i,.,.,.,.,?,ELG1 FLuc counter=209%;FLuc biochem=?
CC(C)Cn1c(N)c(C(=O)COC(=O)CC23CC4CC(CC(C4)C2)C3)c(=O)n(C)c1=O,2%,12µM*,?,3.7µM*,?,2µM*,1.1µM*,-24%,1µM*,16µM*,
Cc1ccc2nsnc2c1S(=O)(=O)N(Cc1cc2cccc(C)c2[nH]c1=O)CC1CCCO1 (configuration not stated),23%,19%,i,2.3µM*,?,?,7.9µM*,5%,-16%,?,
O=C(CCNS(=O)(=O)c1ccccc1F)N1CCN(Cc2ccccc2)CC1,1%,0%,i,13%,i,.,.,.,.,.,
Cc1cc(NC(=O)COc2ccc(Cl)cc2Cl)n(-c2ccccc2)n1,-7%,2%,i,?,?,.,.,.,.,.,
CCOCCn1ccc2c(OCC(=O)Nc3cc(OC)ccc3OC)cccc2c1=O,?,?,i,4.1µM*,16µM*,11µM*,16µM*,?,?,?,
CC1=C(C(=O)OC(C)(C)C)C(c2cccc3ccccc23)NC(=O)N1 (configuration not stated),4%,-3%,i,0%,i,.,.,.,.,.,
Cc1cc(C)c(Cc2c(C)nc3c(C(=O)NCc4ccco4)cnn3c2C)c(C)c1,-3%,?,21µM*,7.3µM*,2.9µM*,?,7.1µM*,-3%,7.9µM*,?,ELG1 FLuc counter=-13%;FLuc biochem=6%
O=C(C1CCCC1)N1CCC(CC2CC(c3cccc(Br)c3)=NO2)(C(=O)NCC2CCCCC2)CC1 (configuration not stated),-1%,-7%,i,4.1µM*,i,16µM*,?,2%,-19%,?,
CCCc1cc(=O)oc2cc(OCC(=O)N3CCN(C(=O)C4COc5ccccc5O4)CC3)ccc12 (configuration not stated),-8%,-3%,i,3.7µM*,i,3.1µM*,?,?,-8%,?,
COc1cc(-c2noc(C)c2/C=C/c2cccc([N+](=O)[O-])c2)cc(OC)c1OC,?,?,2.9µM*,2.6µM*,5.8µM*,2µM*,7.1µM*,?,?,?,
CCOC(=O)Cn1ncc2c3ccccc3n(CC(=O)OCC)c2c1=O,-1%,10%,i,-3%,?,.,.,.,.,.,
O=C(COc1ccc2ccc(=O)oc2c1)N1CCN(C(=O)C2COc3ccccc3O2)CC1 (configuration not stated),-12%,4%,i,1.5µM*,i,2.8µM*,14%,?,0%,-1%,
CCCCNC(=O)C(NC(=O)c1ccc(C)cc1)C(=O)c1ccccc1 (configuration not stated),.,.,i,.,?,.,.,.,.,.,
CC(=O)c1cccc(NS(=O)(=O)c2ccc3[nH]c4c(c3c2)CCCCCC4)c1,.,.,i,.,?,.,.,.,.,.,
CC(=O)Nc1ccc(C(=O)Nc2cccc(S(=O)(=O)N(C)c3ccccc3)c2)cc1,-23%,5%,i,?,i,.,.,.,.,.,
COc1ccc(C(=O)N/N=C/c2cc(Br)ccc2O)cc1OC,?,?,?,2.1µM*,21µM*,4µM*,13µM*,19%,16µM*,-13%,
Cn1cc(CN2CCCC(C(=O)Nc3cccc(-c4cc5ccccc5[nH]4)c3)C2)cn1 (configuration not stated),?,?,?,3%,i,.,.,.,.,.,
OC(CNc1nc(-c2cccnc2)nc2ccccc12)c1ccccc1 (configuration not stated),?,21%,i,12µM*,?,11µM*,22µM*,0%,?,?,ELG1 FLuc counter=-9%;FLuc biochem=-14%
Cc1cc(NC(=O)c2cnn3c(C(F)F)cc(C4CC4)nc23)no1,2%,3%,i,-10%,i,?,-3%,-1%,-6%,-12%,ELG1 FLuc counter=1%;FLuc biochem=-5%

# Bioassay records as filed in PubChem.
